# Measurements as given in PubChem BioAssay (NCI).
# Compounds without any hit were thinned out: in the full panel of roughly 83,000, 20% have a hit.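 Each cell line was grown in a 96-well plate and treated with one concentration of compound for 48 hours. Values below 10 were considered active.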 Active and inactive are the calls of the source.
# Test system: HL-60(TB) leukemia
# Assay: NCI-60 one-dose screen, 48 h (100 = growth as untreated, 0 = no growth, -100 = all killed)
# Conditions: 10 µM unless noted
row,SMILES,growth
1,Nc1c(C(=O)c2ccccc2)nnc2ncnn12,105% (inactive)
2,Cc1ccc(S(=O)(=O)Nn2c3c(cc(-c4nc5ccccc5s4)c2=O)CCCCCC3)cc1,102% (inactive)
3,CCCCNC(=O)c1ccc(OCC)cc1,99.5% (inactive)
4,C#CC#CC#CC#CC#CC#CC#CC#CC[C@H]1OC[C@H](COC(=O)O[C@@H](C(=O)O[C@H]2C[C@@]3(O)[C@@H](OC(=O)c4ccccc4)[C@@H]4[C@]5(OC(C)=O)CO[C@@H]5C[C@H](O)[C@@]4(C)C(=O)[C@H](OC(C)=O)C(=C2C)C3(C)C)[C@@H](NC(=O)c2ccccc2)c2ccccc2)O1,11.3% (inactive)
5,CCCC(CCC)(C(N)=O)C(=O)O,104% (inactive)
6,COC(=O)[C@H](C)NC(=O)[C@@H](OC)[C@@H]1Cc2cc3cc(OC4CC(OC5CC(O)C(O)C(C)O5)C(O)C(C)O4)c(C)c(O)c3c(O)c2C(=O)[C@H]1OC1CC(OC2CC(OC3CC(C)(O)C(O)C(C)O3)C(O)C(C)O2)C(O)C(C)O1 (stereo partly specified),20.8% (inactive)
7,CC1(C)N=C(N)N=C(N)N1c1cccc(Br)c1,33.9% (inactive)
8,Nc1nc(N)c2c(n1)NC(c1ccccc1)C1CCc3ccccc3C1=N2 (stereo unspecified),-11.2% (active)
9,CCCCn1c(Cc2ccc(OC)cc2)nc2cc(OC)c(OC)cc2c1=O,79.3% (inactive)
10,O=C(CNc1ncco1)Nc1ccc(S(=O)(=O)c2ccc(NC(=O)CNc3ncco3)cc2)cc1,44.8% (inactive)
11,COc1ccc(-c2ccc(-c3ccc(C(=N)N)nc3)s2)cc1,-47.3% (active)
12,O=C(Nc1cc(F)cc2cccnc12)c1cnc(N2CCNCC2)cn1,77.1% (inactive)
13,c1c(-c2cc(C3CC3)[nH]n2)n[nH]c1C1CC1,78.4% (inactive)
14,CCc1nc(N)nc(N)c1C#CC(C)c1cc(-c2ccnc(C)c2)c2oc(C)nc2c1 (stereo unspecified),-42.4% (active)
15,COC(=O)c1nc(-c2ccccc2)oc1S(=O)(=O)N1CCN(c2ccc(OC)cc2)CC1,21.8% (inactive)
16,CNC(=O)c1cc(Oc2ccc3c(c2)sc2nc(-c4ccc(NC(=O)[C@@H](NC(=O)OC)C(C)C)cc4)cn23)ccn1,51.1% (inactive)
17,CSc1nc2sc3cc(Cl)c(Cl)cc3n2c(=N)c1C#N,110% (inactive)
18,O=C(O)c1cn(C2CC2)c2cc(N3CCN(C(=O)Nc4nc(-c5ccc(Br)cc5)cs4)CC3)c(F)cc2c1=O,-2.62% (active)
19,CN1C(=O)/C(=C2\SC(=Nc3ccccc3)N(Nc3ccccc3)C2=O)c2ccccc21,108% (inactive)
20,CN(C)c1ccc2c(N(C)C)cc(N(C)C)nc2c1,92.1% (inactive)
21,Cc1nc(NC(=O)COc2ccc(/C=C3\Cc4ccc(Cl)cc4C3=O)cc2)sc1C,86.5% (inactive)
22,CC(C)[N+](C)(CCOC(COc1ccccc1)COc1ccccc1)C(C)C,30.7% (inactive)
23,CNC(=O)c1cc(Oc2ccc3nc(NC(=O)NC(C)C)sc3c2)ccn1,47.8% (inactive)
24,CCOC(=O)C(=O)C=P(c1ccccc1)(c1ccccc1)c1ccccc1,103% (inactive)
25,Clc1ccc(-c2cnc3nonc3n2)s1,29% (inactive)
26,COC(=O)c1nc(-c2ccc(C)cc2)oc1S(=O)(=O)c1ccc(Cl)cc1,51.8% (inactive)
